Among the test systems are RPMI-8226 leukemia; OVCAR-8 ovarian; OVCAR-5 ovarian; OVCAR-4 ovarian; SK-OV-3 ovarian; OVCAR-3 ovarian; HS 578T breast; NCI/ADR-RES ovarian; T-47D breast; IGROV1 ovarian.
Experiment in all cases: NCI-60 one-dose screen, 48 h (100 = growth as untreated, 0 = no growth, -100 = all killed)
Holding throughout (conditions): 10 µM

SMILES strings stand for the structures. About 83,000 compounds went through this panel and 20% of them were active in at least one assay; those are over-represented in the sample as a whole.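 Single-dose data. Exposure time 48 hours. Values below 10 considered active.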 Unmarked numbers belong to inactive results. Calls of active or inactive are those of the source.

For the compound `CN(C)Cc1cn(-c2ncc(-c3ccc(C(F)(F)F)cc3)c(NC3CCCCCC3)n2)nn1`, the growth with RPMI-8226 leukemia is 60.4%; with OVCAR-8 ovarian, 83.1%; in the experiment with OVCAR-5 ovarian it was 110%; in the experiment with OVCAR-4 ovarian it was 79.9%; in the experiment with SK-OV-3 ovarian, 86.5%; in the experiment on OVCAR-3 ovarian, 86%. Moreover, the figures for the growth in the experiment with HS 578T breast, with NCI/ADR-RES ovarian and in the experiment on T-47D breast were 93.6%, 91.9% and 81.7%, respectively.
`NC1=NC(=O)C(c2ccccc2)(c2ccccc2)S1`: the growth was 96.3% in the experiment with RPMI-8226 leukemia; 107% with OVCAR-8 ovarian; 109% in the experiment on OVCAR-5 ovarian; 97% in the experiment on OVCAR-4 ovarian; 105% in the experiment on SK-OV-3 ovarian; 119% in the experiment with OVCAR-3 ovarian. Further, the growth with HS 578T breast is 108%.
Consider `N#CCCN(NC(=O)OCc1ccccc1)C(=O)OCc1ccccc1`, for which the growth in the experiment on RPMI-8226 leukemia was 110%; with OVCAR-8 ovarian it was 99%; in the experiment on OVCAR-5 ovarian, 108%; in the experiment on OVCAR-4 ovarian, 111%; with SK-OV-3 ovarian it was 122%; in the experiment with IGROV1 ovarian it was 118%. The growth in the experiment with OVCAR-3 ovarian was 118%; with NCI/ADR-RES ovarian it was 105%; with T-47D breast, 109%.
For `CCCCCCCCN(CCCCCCCC)CCCCCCCCCN1CCCc2cc(OC)ccc21`, the growth in the experiment with RPMI-8226 leukemia was 65.9%; in the experiment on OVCAR-8 ovarian it was 101%; with OVCAR-5 ovarian, 90.9%; with OVCAR-4 ovarian, 78.2%; in the experiment on SK-OV-3 ovarian, 93.6%; in the experiment on IGROV1 ovarian, 101%. Also, the growth is 91.3% in the experiment with HS 578T breast, 88.5% in the experiment with NCI/ADR-RES ovarian and 74.3% in the experiment on T-47D breast.
As for `O=C1/C(=C\c2ccc(Cl)cc2)CN(C(=O)c2ccccc2)C/C1=C\c1ccc(Cl)cc1`, the growth is -25% (active) with RPMI-8226 leukemia; 4.04% (active) in the experiment with OVCAR-8 ovarian; 83.8% in the experiment on OVCAR-5 ovarian; 36% in the experiment on OVCAR-4 ovarian; 59.3% in the experiment on SK-OV-3 ovarian; -8.04% (active) with OVCAR-3 ovarian. Moreover, the growth was 5.5% (active) in the experiment on HS 578T breast, 28.3% in the experiment with NCI/ADR-RES ovarian and 67.2% in the experiment on T-47D breast.
On to `CCCN(CCC)CCC(O)c1cc2c(c3ccccc13)CCCC2` (configuration not stated), for which the growth was 86.1% with RPMI-8226 leukemia; 102% in the experiment on OVCAR-8 ovarian; 84.9% with OVCAR-5 ovarian; 103% in the experiment with OVCAR-4 ovarian; 90.1% in the experiment with SK-OV-3 ovarian; 77.8% in the experiment with IGROV1 ovarian. Moreover, the growth in the experiment on HS 578T breast was 88%; with NCI/ADR-RES ovarian it was 83.3%; with T-47D breast, 68.9%.

Source of the values: PubChem BioAssay (NCI).
